We go through four compounds from PubChem BioAssay.

The nature of assay [1]: compounds binding Alexa647 anti-His antibody – biochemical, small-molecule microarray, 635 nm fluorescence, artefact control for SMM control protein annotation, primary screen (AID 1128).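 Further: score merges feature fluorescence with signal-to-noise for each printed compound spot.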 The settings on record: higher = more signal.
In assay [2] the test system is Human papillomavirus type 1a E7 protein (residues 1-88). Put plainly: HPV1a E7 small-molecule binders, primary screen, biochemical, small-molecule microarray, residues 1-88, 635 nm (AID 1129). Particulars: small-molecule microarray binding, fluorescence 635 nm; higher = more signal.
In assay [3] the target is Focal adhesion kinase 1 (Homo sapiens) (UniProt Q05397). Put plainly: PTK2 protein binding on printed compound slides – biochemical, small-molecule microarray, 635/667 nm fluorescence, BSA, DTT, primary screen (AID 1130).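 Further: composite of spot emission at 667 nm and signal to noise over triplicate slides.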 Particulars: 635 nm fluorescence, higher = more signal.
Chain of Focal adhesion kinase 1 (Homo sapiens) (Q05397 whole entry, looked up): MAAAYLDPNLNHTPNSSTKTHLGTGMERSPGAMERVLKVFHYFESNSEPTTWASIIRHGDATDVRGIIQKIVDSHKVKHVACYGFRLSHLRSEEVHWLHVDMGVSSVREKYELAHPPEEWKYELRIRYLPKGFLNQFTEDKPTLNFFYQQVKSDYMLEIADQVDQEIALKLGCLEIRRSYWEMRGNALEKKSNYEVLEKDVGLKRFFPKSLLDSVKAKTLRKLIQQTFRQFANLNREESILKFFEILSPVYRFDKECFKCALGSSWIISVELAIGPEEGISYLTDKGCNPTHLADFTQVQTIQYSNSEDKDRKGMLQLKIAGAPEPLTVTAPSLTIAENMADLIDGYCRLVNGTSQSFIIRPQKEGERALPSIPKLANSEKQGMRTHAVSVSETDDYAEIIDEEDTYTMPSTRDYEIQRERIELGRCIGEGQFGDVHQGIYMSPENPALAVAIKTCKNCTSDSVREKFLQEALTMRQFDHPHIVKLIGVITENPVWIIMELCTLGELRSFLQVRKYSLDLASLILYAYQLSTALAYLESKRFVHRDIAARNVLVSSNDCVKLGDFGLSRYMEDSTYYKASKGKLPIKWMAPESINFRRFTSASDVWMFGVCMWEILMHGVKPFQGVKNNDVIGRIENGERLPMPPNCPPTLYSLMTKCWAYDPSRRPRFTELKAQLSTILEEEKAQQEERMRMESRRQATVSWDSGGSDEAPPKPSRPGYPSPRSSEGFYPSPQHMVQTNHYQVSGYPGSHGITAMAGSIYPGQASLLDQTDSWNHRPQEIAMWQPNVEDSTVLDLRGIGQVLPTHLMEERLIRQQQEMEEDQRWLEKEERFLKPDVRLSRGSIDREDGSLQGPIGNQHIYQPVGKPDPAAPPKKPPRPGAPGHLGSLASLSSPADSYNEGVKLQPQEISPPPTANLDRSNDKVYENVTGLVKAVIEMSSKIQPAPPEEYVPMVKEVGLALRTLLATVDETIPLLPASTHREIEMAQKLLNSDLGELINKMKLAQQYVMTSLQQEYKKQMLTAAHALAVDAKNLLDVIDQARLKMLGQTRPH
Assay [4] concerns Fibrinogen (Alexa647-labelled). The assay can be described thus: Alexa647-fibrinogen binding to printed small molecules – biochemical, small-molecule microarray, 635/667 nm fluorescence, artefact control for SMM control-protein annotation, profiling panel (AID 1131).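 Further: z-score merges 667 nm fluorescence with per-spot signal-to-noise over triplicate slides.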 Particulars: fibrinogen-A647 binding fluorescence, higher = more signal.
In assay [5] the target is Follistatin (Homo sapiens) (UniProt P19883). Put plainly: FST protein binding to printed compounds – biochemical, small-molecule microarray, 635/667 nm fluorescence, primary screen (AID 1132). Particulars: 635 nm fluorescence, higher = more signal.
Chain of Follistatin (Homo sapiens) (P19883 whole entry, looked up): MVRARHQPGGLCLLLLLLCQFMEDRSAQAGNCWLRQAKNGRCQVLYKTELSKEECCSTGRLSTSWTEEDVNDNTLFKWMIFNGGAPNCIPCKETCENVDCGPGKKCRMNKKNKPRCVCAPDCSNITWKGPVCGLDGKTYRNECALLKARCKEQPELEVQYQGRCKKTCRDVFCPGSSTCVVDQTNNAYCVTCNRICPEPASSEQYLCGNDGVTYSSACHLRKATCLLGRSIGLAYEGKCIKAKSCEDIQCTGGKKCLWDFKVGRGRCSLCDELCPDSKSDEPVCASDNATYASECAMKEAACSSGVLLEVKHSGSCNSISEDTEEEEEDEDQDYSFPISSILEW
Assay [6] has as its target Fibroblast growth factor 2 (Homo sapiens) (UniProt P09038). The assay can be described thus: basic fibroblast growth factor binding to printed compounds – biochemical, small-molecule microarray, 635/667 nm fluorescence, primary screen (AID 1133). Particulars: FGF2, fluorescence 635/667, higher = more signal.
Assay [7] is described as follows: JC-1 mitochondrial potential readout, lung cancer cells – cell-based, A549, JC-1 fluorescence, basal, 24 h, 100 nL, profiling panel (AID 1138).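 Further: A549 lung adenocarcinoma cells under basal conditions with no added stimulus; test concentration not given here.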 Particulars: higher = more signal.
Another assay has as its system Lefty1. The assay can be described thus: Lefty1 protein binding to printed compounds – biochemical, small-molecule microarray, 635/667 nm fluorescence, primary screen (AID 1139). The settings on record: fluorescence 635/667, higher = more signal.
The test system of assay [8] is wheat germ agglutinin (Triticum aestivum), Alexa647-labelled. The assay can be described thus: Alexa647-WGA lectin binding to printed small molecules – biochemical, small-molecule microarray, 635/667 nm fluorescence, artefact control for SMM control-protein annotation, profiling panel (AID 1140).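 Further: score merges 667 nm feature emission with signal to noise over triplicate slides.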 Particulars: WGA-A647 binding, 635 nm fluorescence, higher = more signal.

The target in assay [9] is Luciferin 4-monooxygenase (Photinus pyralis) (UniProt P08659). Put plainly: inhibition of purified Photinus pyralis luciferase – biochemical, luminescence, purified enzyme, 2006 set, primary screen (AID 1141).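 Further: cell-free assay with purified firefly luciferase at 100 ng per well in PBS; test concentration not given here.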 The settings on record: purified firefly luciferase, SteadyGlo luminescence, 30 min; higher = more signal, called active from +8 up or from −8 down.
Chain of Luciferin 4-monooxygenase (Photinus pyralis) (P08659 whole entry, looked up): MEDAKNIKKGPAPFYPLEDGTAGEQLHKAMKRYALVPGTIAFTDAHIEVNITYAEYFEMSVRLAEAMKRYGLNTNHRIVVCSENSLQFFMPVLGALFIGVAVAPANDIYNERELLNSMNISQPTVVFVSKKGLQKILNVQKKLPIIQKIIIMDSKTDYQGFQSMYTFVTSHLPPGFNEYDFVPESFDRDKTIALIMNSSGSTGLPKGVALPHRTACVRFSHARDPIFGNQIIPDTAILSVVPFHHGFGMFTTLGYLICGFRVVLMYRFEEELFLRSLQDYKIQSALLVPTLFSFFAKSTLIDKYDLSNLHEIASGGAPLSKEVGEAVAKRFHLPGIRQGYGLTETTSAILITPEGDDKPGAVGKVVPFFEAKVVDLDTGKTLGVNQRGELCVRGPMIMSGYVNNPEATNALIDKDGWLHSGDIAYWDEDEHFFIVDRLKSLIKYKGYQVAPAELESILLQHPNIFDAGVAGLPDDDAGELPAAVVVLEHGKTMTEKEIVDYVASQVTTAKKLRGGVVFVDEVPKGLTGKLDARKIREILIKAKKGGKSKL
For assay [10], the system named is Wnt5a (protein binding on small-molecule microarray). Put plainly: small molecules binding Wnt5a protein – biophysical, small-molecule microarray, 635/667 nm fluorescence, primary screen (AID 1142).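 Further: fluorescence read at 667 nm with signal to noise per printed feature.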 The settings on record: 635 nm fluorescence, higher = more signal.
Assay [11] in a line: ATP-based viability of Huh7 replicon cells – cell-based, CellTiter-Glo luminescence, basal, 48 h, cytotoxicity control for HCV replication inhibitor project, primary screen (AID 1143).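 Further: Huh7 hepatoma cells carrying a hepatitis C replication reporter with no stimulus; test concentration not given here.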 Particulars: higher = more signal, called active from +8 up or from −8 down.
Assay [12] can be described thus: Pseudomonas biofilm growth suppression – PAO1 strain, BacTiter-Glo luminescence, LB-PBS, primary screen (AID 1144). The settings on record: P. aeruginosa PAO1 biofilm, 12 h, higher = more signal.
A short description of assay [13]: basal CRE-LacZ reporter activity in PC12 – cell-based, unstimulated, primary screen (AID 1145). Particulars: no forskolin, luminescence, 4.5 h, higher = more signal, called active from +8 up or from −8 down.
The nature of assay [14]: forskolin-driven CRE-LacZ activity in PC12 – cell-based, CRE-LacZ reporter, forskolin-stimulated, primary screen (AID 1146).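 Further: PC12 cells with 6xCRE LacZ reporter stimulated by forskolin 10 µM; beta-galactosidase reporter signal reflecting CREB driven transcription.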 Particulars: luminescence, 4.5 h, higher = more signal, called active from +8 up or from −8 down.
Assay [15] has as its target Streptavidin (Streptomyces avidinii) (UniProt P22629). Put plainly: compounds binding control protein streptavidin – biophysical, small-molecule microarray, 635/667 nm fluorescence, artefact control for SMM compound annotation, primary screen (AID 1147).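 Further: signal reflects streptavidin binding to arrayed compounds as a control protein.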 The settings on record: higher = more signal.
A short description of assay [16]: probe aInhba binding on compound microarray – biochemical, small-molecule microarray, 635/667 nm fluorescence, primary screen (AID 1148).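 Further: score merges 667nm spot fluorescence with signal-to-noise for antibody binding to printed compounds.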 The settings on record: higher = more signal.
Assay [17] deals with Torsin-1A (Homo sapiens) (UniProt O14656). Put plainly: TOR1A wild-type binding on microarray – cell lysate, small-molecule microarray, lysate, 635/667 nm, primary screen (AID 1149). Particulars: COS7 hTOR1A-WT lysate, 635 nm fluorescence, higher = more signal.
Chain of Torsin-1A (Homo sapiens) (O14656 whole entry, looked up): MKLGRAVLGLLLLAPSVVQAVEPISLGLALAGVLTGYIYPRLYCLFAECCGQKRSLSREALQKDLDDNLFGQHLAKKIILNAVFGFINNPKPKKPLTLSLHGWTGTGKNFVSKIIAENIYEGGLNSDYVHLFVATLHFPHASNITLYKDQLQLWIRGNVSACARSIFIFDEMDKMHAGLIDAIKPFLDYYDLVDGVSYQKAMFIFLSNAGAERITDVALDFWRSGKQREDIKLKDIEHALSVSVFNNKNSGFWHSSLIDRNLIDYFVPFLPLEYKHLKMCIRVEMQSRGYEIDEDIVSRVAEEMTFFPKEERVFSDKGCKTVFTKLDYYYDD
The target is the same in assay [18]. Put plainly: torsin A mutant lysate binding on microarrays – cell lysate, small-molecule microarray, COS7 lysate, 635/667 nm fluorescence, primary screen (AID 1150).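 Further: score pools 667 nm emission and signal to noise measuring lysate protein binding.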 Particulars: COS7 hTOR1A mutant lysate, 635 nm fluorescence, higher = more signal.
Assay [19] concerns Sonic hedgehog protein (Shh). The assay can be described thus: Sonic hedgehog microarray binding compounds – biochemical, small-molecule microarray, 635/667 nm fluorescence, primary screen (AID 1151).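 Further: Shh protein binding to compounds spotted on small-molecule microarray slides; score combines spot fluorescence intensity with signal-to-noise across triplicate slides.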 The settings on record: 635 nm fluorescence, higher = more signal.

Activity calls are given as the source filed them. Unless noted, how the calls were made is not given here.

Chain of Fibroblast growth factor 2 (Homo sapiens) (P09038 whole entry, looked up): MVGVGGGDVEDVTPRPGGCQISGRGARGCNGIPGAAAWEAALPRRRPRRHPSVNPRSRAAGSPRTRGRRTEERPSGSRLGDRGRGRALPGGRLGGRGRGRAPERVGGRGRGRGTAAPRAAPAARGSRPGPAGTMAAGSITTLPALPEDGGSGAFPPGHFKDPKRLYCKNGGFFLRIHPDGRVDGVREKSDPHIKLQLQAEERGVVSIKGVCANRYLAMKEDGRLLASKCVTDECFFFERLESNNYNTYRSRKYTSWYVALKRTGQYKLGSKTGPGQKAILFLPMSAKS
Chain of Streptavidin (Streptomyces avidinii) (P22629 whole entry, looked up): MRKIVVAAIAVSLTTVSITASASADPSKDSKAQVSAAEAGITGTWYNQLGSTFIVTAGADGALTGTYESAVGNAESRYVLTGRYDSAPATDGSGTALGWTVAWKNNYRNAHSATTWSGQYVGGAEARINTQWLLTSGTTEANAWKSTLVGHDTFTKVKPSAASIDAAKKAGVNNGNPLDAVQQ

Take `O=C1O[C@H](c2ccccc2)[C@H](c2ccccc2)N2[C@H]1[C@@H](C(=O)NC[C@H](O)c1ccccc1)[C@]1(C(=O)Nc3ccccc31)[C@H]2c1ccc(OCCO)cc1`: the composite z-score in assay [1] turned out to be 1.77; in assay [2], 1.2; in assay [3], 1.06; in [4] it was 0.743; in assay [5], 0.992; in [6] it was 0.655. Further, the composite z-score in the assay on Lefty1 was 0.0702; in assay [8], 0.864; in assay [10] it was 0.187; in assay [15], 0.261; in [16] it was -0.0044; with Torsin-1A (Homo sapiens) [17] it was 1.55. The values for the composite z-score (with Torsin-1A (Homo sapiens) [18]; in assay [19]) were 0.492 and 0.297, respectively. Moreover, the z-score was -0.253 in assay [7]; -0.609 (inactive) in assay [9]; -2.93 (inactive) in [11]; -1.13 (inactive) in assay [12]; -0.0784 (inactive) in [13]; -0.499 (inactive) in [14].
For the compound `C=CCOC(=O)[C@@H]1[C@H]2C(=O)O[C@H](c3ccccc3)[C@H](c3ccccc3)N2[C@H](c2ccc(OCCOC(=O)[C@@H]3C[C@@H]4C(=O)N[C@@H](CCCCN(C)C)C(=O)N4[C@@H]3c3ccc(O)cc3)cc2)[C@@]12C(=O)Nc1ccc(I)cc12`, the composite z-score in [1] came out at 1.13; in [2], 0.799; in [3], 0.338; in [4] it was 0.177; in [5], 1.2; in assay [6], 1.34. The composite z-score worked out at 0.844 with Lefty1; 0.542 in assay [8]; 0.312 in [10]; 0.321 in assay [15]; 0.0649 in assay [16]; 0.724 with Torsin-1A (Homo sapiens) [17]. For the same compound, the results for the composite z-score (in the assay with Torsin-1A (Homo sapiens) [18]; in assay [19]) were 1.84 and 1.74, respectively. In addition, the z-score in [7] is -1.78; in assay [9], -2.62 (inactive); in assay [11], -0.768 (inactive); in assay [12], -0.975 (inactive); in [13], -0.675 (inactive); in assay [14], 0.595 (inactive).
On to `COC(=O)[C@@]1(Cc2ccccc2)[C@H]2c3cc(C(=O)N4CCCC4)n(Cc4cccc5ccccc45)c3C[C@H]2CN1C(=O)c1ccccc1`, for which the composite z-score is 2.46 in assay [1]; 1.17 in assay [2]; 0.971 in [3]; 0.51 in assay [4]; 0.184 in assay [5]; -0.0086 in [6]. In addition, the composite z-score with Lefty1 was -0.922; in [8], 1.29; in [10], 1.67; in assay [15] it was 2.82; in assay [16] it was 1.52; in the assay with Torsin-1A (Homo sapiens) [17], -0.0124. Besides, the composite z-score is 0.669 with Torsin-1A (Homo sapiens) [18] and -0.27 in assay [19]. Moreover, the z-score is 1.11 in assay [7]; 1.4 (inactive) in assay [9]; -2.97 (inactive) in assay [11]; 0.786 (inactive) in [12]; 1.73 (inactive) in assay [13]; 0.941 (inactive) in [14].
As for `C#CCN(CC1=CCCCC1)[C@H](c1ccccc1Br)[C@@H](O)Cc1ccccc1`, the composite z-score in assay [1] was 0.646; in assay [2], -0.0173; in [3], 1.98; in assay [4], -0.671; in assay [5], -0.688; in assay [6], -1.05. For the same compound, the composite z-score with Lefty1 is -0.955; in assay [8], 0.665; in assay [10] it was -0.0365; in assay [15] it was -0.949; in [16] it was -0.159; in the assay with Torsin-1A (Homo sapiens) [17] it was 1.07. Besides, the composite z-score with Torsin-1A (Homo sapiens) [18] is 0.962; in [19], -0.515. In addition, the z-score is -1.27 in [7]; -0.688 (inactive) in assay [9]; -1.5 (inactive) in assay [11]; 0.0281 (inactive) in [12]; 2.21 (inactive) in assay [13]; 0.219 (inactive) in assay [14].
